Data reported in PubChem BioAssay (NCI).
Values joined by “and” are separate entries in the source; they are usually repeats but may differ in a detail not shown here. Identical values can stand only once. Compounds without any hit were thinned out: in the full panel of roughly 83,000, 20% have a hit.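 Cell lines were cultured in 96-well plates, exposed to a single compound concentration, and assessed for percent growth 48 hours later.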 Active and inactive are the calls of the source. Rule for the calls: active = growth percent below 10; inactive = the rest.

How the values were obtained:
Experiment in all cases: NCI-60 one-dose screen, 48 h (100 = growth as untreated, 0 = no growth, -100 = all killed)
Conditions in all cases: 10 µM unless noted
[1] = system: NCI-H226 lung
[2] = system: NCI-H322M lung
[3] = system: HOP-62 NSCLC
[4] = system: NCI-H460 lung
[5] = system: HOP-92 NSCLC
[6] = system: NCI-H522 lung
[7] = system: A549/ATCC NSCLC
[8] = system: 786-0 renal
[9] = system: COLO 205 colon

Measured: growth

NC(=O)/C=C/C(=O)c1c(Cl)cccc1Cl
active: [3] -4.87% | [4] -34.1% | [5] -99.3% | [6] -59.5% | [7] -43.1% | [8] -98.8% | [9] -89.6%
inactive: [1] 37.9% | [2] 19.1%

CCC(CCCN(CC)CCc1ccccc1)OC(=O)c1cc(OC)c(OC)c(OC)c1 (configuration not stated)
inactive: [1] 89.7% | [3] 68.7% | [4] 101% | [5] 86.4% | [6] 69.6% | [7] 75.1% | [8] 89.9% | [9] 81.1%

O=C1c2ccccc2C(=O)c2sc(Nc3cccc(Cl)c3)nc21
active: [1] -44.3% | [3] -77.3% | [6] -32% | [8] 8.79%
inactive: [2] 64.5% | [4] 72.1% | [5] 65.2% | [7] 30.7% | [9] 84.7%

Oc1c(Cl)cc(Cl)c2cccnc12
inactive: [1] 81% and 71.6% | [2] 63.2% and 72.1% | [3] 49.7% and 71.2% | [4] 24.7% and 27.4% | [5] 49.7% | [6] 65.2% and 71.8% | [7] 30.6% | [8] 69.1% and 74% | [9] 99.9% and 85.2%

CN(C)CCOc1ccc2c(c1)C(=O)/C(=C\c1ncc([N+](=O)[O-])n1C)C2
active: [1] -38.5% | [2] 6.13% | [3] -17.8% | [4] -57.5% | [5] -54.3% | [6] -59.8% | [7] -29.6% | [8] -26.4% | [9] -91.9%

O=Nc1ccccc1N=O
inactive: [1] 88.5% | [3] 96% | [4] 93.5% | [5] 107% | [7] 86.2% | [8] 116% | [9] 83.4%
active: [6] -60.8%

N#CSCc1ccc(Cl)c(CSC#N)c1
inactive: [1] 74.2% | [3] 74% | [4] 16.3% | [6] 13.7% | [7] 35.5% | [8] 32.1%
active: [5] -4.43% | [9] -7.52%

CCOC(=O)/C=C/c1ccc([N+](=O)[O-])o1
inactive: [1] 20.2% | [2] 96% | [3] 112% | [4] 95.6% | [5] 47.6% | [7] 96.4% | [8] 75.8% | [9] 40.9%
active: [6] -55.1%

Oc1c(Cl)c2ccccc2c2ccccc12
inactive: [1] 99.7% | [3] 128% | [4] 116% | [5] 109% | [6] 44.3% | [7] 103% | [8] 109% | [9] 113%
